Assay outcomes as filed in PubChem BioAssay.
Lassa entry inh – qHTS for Inhibitors of binding or entry into cells for Lassa Virus; Potency, µM (top dose mostly 37.9 µM), inactives show top-dose activity change, negative = inhibition, actives largely listed as inhibitors; AID 540256, 2011; Lassa virus pseudotype entry inhibition, cell reporter; hit rate 1.2% among 300,000; calls by dose curve; tested in HEK293 cells; also: potency is read from the fitted curve at half-maximal effect; % is scaled to controls: 0 for no effect and ±100 for the full control effect; nearly all actives have a fitted effect of over 50% in size
Vaccinia Venus – qHTS for Stage-Specific Inhibitors of Vaccinia Orthopoxvirus: Venus Reporter Primary qHTS | Vaccinia virus Venus reporter expression, fluorescence | Potency, µM (top dose mostly 36.5 µM), for inactives: at the top dose activity change, negative = inhibition, hits mostly inhibitors | hit rate 0.46% among 330,000; calls by dose curve; tested in A549 cells; also: potency is read from the fitted curve at half-maximal effect; % is scaled to controls: 0 for no effect and ±100 for the full control effect; nearly all actives have a fitted effect of over 30% in size
CHX counter – Cycloheximide Counterscreen for Small Molecule Inhibitors of Shiga Toxin; cell reporter, cycloheximide protein synthesis inhibition counterscreen; max response, %; hit rate 12% among 300,000; in the data active = max response mostly above about 13%, no sharp cut-off; inactive = mostly below about 14%; also: read at 38.3 µM for the half of the compounds with a filed dose; 0% is about no effect
MARV entry inh – qHTS for inhibitors of binding or entry into cells for Marburg Virus. Marburg virus pseudotyped entry inhibition, cell reporter. Potency, µM (top dose mostly 37.8 µM), inactives show top-dose activity change, negative = inhibition, most hits filed as inhibitors. hit rate 1.8% among 300,000. AID 540276, 2011; calls by dose curve; tested in HEK293 cells; also: potency is read from the fitted curve at half-maximal effect; % is scaled to controls: 0 for no effect and ±100 for the full control effect
Shiga toxin inh – A qHTS for Small Molecule Inhibitors of Shiga Toxin | Vero cells, Shiga toxin protein synthesis inhibition reporter | AID 2315, 2010 | hit rate 9.2% among 290,000 | inhibition, % at 38.7 µM; in the data active = inhibition mostly above about 28%, no sharp cut-off; inactive = mostly below about 43%; also: 0% is about no effect
VACV mCherry inh – qHTS for Stage-Specific Inhibitors of Vaccinia Orthopoxvirus: mCherry Reporter Primary qHTS | Potency, µM (series often up to 36.5 µM), inactives show at the highest dose activity change, negative = inhibition, hits mostly inhibitors | AID 720579, 2013 | Vaccinia virus mCherry reporter infection, fluorescence | hit rate 0.63% among 310,000; calls by dose curve; tested in A549 cells; also: potency is read from the fitted curve at half-maximal effect; % is scaled to controls: 0 for no effect and ±100 for the full control effect; nearly all actives have a fitted effect of over 35% in size
An asterisk follows results filed as active; i = inactive; u = inconclusive; x = no result given; [ ] = remark or other dose. This is one part of a sample in which hits are shown more often than they occur.

SMILES	Lassa entry inh	Vaccinia Venus	CHX counter	MARV entry inh	Shiga toxin inh	VACV mCherry inh
CC[C@H](C(=O)OCCN(CC)CC)c1ccccc1	x	x	x	1.9%	x	x
O=C(/C=C/c1ccccc1O)c1ccc(Cl)cc1	x	-15.3%	41.2*	x	57.6*	-12.0%
CCCC(=O)Nc1ccc(-c2cn3cccnc3n2)cc1	-9.0%	-13.8%	30.7*	13.1%[46.1 µM]	38.7*	-12.6%
CN1c2ccccc2C(C)(C)C12CC(CCl)=NO2 (centres undefined)	u	-12.9%	-3.0	-4.7%	14.6	-13.1%
CCc1nnc(NC(=O)c2nc(SC)ncc2Cl)s1	15.6%[46.1 µM]	5.7%	x	4.0%[46.1 µM]	x	0.4%
CCOc1ccc(S(=O)(=O)NN=C2CCN(C(C)=O)CC2)cc1	x	x	28.0	x	35.9	x
O=C(NCc1cccs1)c1cc(-c2ccc(O)cc2)on1	x	x	42.6*	x	85.6*	x
COc1ccc(-c2noc(-c3ccccc3C(=O)N3CCOCC3)n2)cc1	1.7%	x	-2.1	-17.5%	-7.8	x
Cc1c(C(=O)Nc2ccccc2F)cnn1-c1ccccc1	x	x	57.4*	x	79.8*	x
O=C(O)c1ccc(N/N=C/c2ccc(OC(=O)c3cccc(Cl)c3)cc2)cc1	x	-0.4%	37.3*	x	74.8*	u
COc1ccc(OCC(=O)N/N=C(\C)CC(=O)Nc2ccc(NC(C)=O)cc2)cc1	u	-12.2%	8.7	-8.4%	14.3	-25.0%
Cc1c(C(=S)Nc2ccccc2)cnn1-c1ccc([N+](=O)[O-])cc1	-19.0%	-20.6%	-4.6	u	-7.5	-28.0%
COc1cccc(NC(=O)NCCc2ccc(Cl)cc2)c1	0.7%[46.1 µM]	1.9%	24.3*	9.9%[46.1 µM]	53.7	-13.7%
CC1Cc2nc(SCC(=O)NCc3ccco3)n(Cc3ccccc3)c(=O)c2S1 (centres undefined)	2.6%	9.5%	17.0	17.9%	35.9*	-11.8%
CCOc1ccc2nc(NC(=O)c3cccnc3)sc2c1	u	-6.6%	75.1*	u	122.5*	-8.8%
COc1ccc(CNC(=O)C/C(C)=N/NC(=O)Cc2ccc(OC)cc2)cc1	-12.2%	-2.8%	-1.4	4.8%	-5.4	-2.6%
Cc1ccc2c(c1)N(CC(=O)NCc1ccco1)C(=O)C(C(C)C)O2 (centres undefined)	x	x	9.9	x	10.5	x
Cc1ncoc1C(=O)N1CCOc2ccc(CN3CCC(Oc4cccnc4)CC3)cc2C1	x	6.6%	x	x	x	-1.8%
CCCCN1C(=O)C(CC(=O)NCc2ccco2)CC(C(=O)N(C(C)C)C(C)C)=C1C (centres undefined)	x	8.1%	x	x	x	i
COc1cc2c(cc1NC(=O)COCC(=O)O)oc1ccccc12	24.3%[46.1 µM]	-8.8%	-1.2	1.7%[46.1 µM]	16.8	i
Cc1cccc(C)c1NC(=O)C1CCCN1S(=O)(=O)c1cccc2nsnc12 (centres undefined)	9.0%[46.1 µM]	1.2%	x	u	x	-14.9%
CC(C)NC(=O)CS(=O)(=O)c1ccccc1	x	-5.9%	-2.6	x	-4.2	i
C=C1C(=O)C=C2CN(C(=O)c3ccccc3)[C@@](Cc3ccc(F)cc3)(C(=O)OC)[C@@H]12	20.6µM*	8.91µM*	-10.9	u	-30.5	u
COc1ccc(C(=O)Nc2cccc(-c3nnc(-c4ccco4)o3)c2)cc1	-16.8%	u	30.7*	u	56.6	u
O=C(Nc1ccc2c(c1)OCO2)C1CC1	5.1%	-0.2%	x	u	x	i
SMILES	Lassa entry inh	Vaccinia Venus	CHX counter	MARV entry inh	Shiga toxin inh	VACV mCherry inh
CCC(c1nnnn1Cc1ccc(F)cc1)N1CCN(C2CCCCC2)CC1 (centres undefined)	u	-26.8%	-1.9	12.6µM*	-6.3	x
CC(c1ccccc1)c1nnc(NC(=O)Nc2ccccc2F)s1 (centres undefined)	x	x	44.9*	x	72.5*	x
Cc1ccc(NC(=O)Cn2nc(C(=O)O)c3ccccc3c2=O)c([N+](=O)[O-])c1	2.3%[46.1 µM]	-13.5%	-2.4	13.8%[46.1 µM]	-9.0	-13.8%
O=C(c1ccco1)N1CCC(c2ccccc2)C1 (centres undefined)	0.0%	-12.2%	24.2*	9.6%	79.2*	-19.3%
O=C1NC(=O)C(=Cc2ccc(N3CCOCC3)o2)C(=O)N1	-11.3%[46.1 µM]	-5.5%	0.8	10.3%[46.1 µM]	19.8	i
COc1cc2nc(N3CCCN(C)CC3)nc(N(C)C3CCN(C)CC3)c2cc1OC	x	10µM*	x	x	x	10µM*
COc1ccc(/C=N/NC(=O)c2nnn(-c3nonc3N)c2C)cc1OC	x	-13.4%	x	x	x	i
